Measurements from PubChem BioAssay AID1851 (National Center for Advancing Translational Sciences (NCATS), 2009).
“And” between values parts separate entries of the source, which are not always exact repeats. Identical values can stand only once. Hit rate of the full screen: of about 16,000 compounds, about 5,800 (36%) were called active. Not shown: some 23% with an inconclusive outcome. The call rests on the fitted dose curve; in most records, active means well fitted curve in the direction sought with a large enough effect; inconclusive means small, poorly fitted or top-dose-only effect, or effect the other way; inactive means no such curve, though single readings can be large or run the other way. Some of the results follow. Peptide text beside a SMILES is read from it.

Molecular target: Cytochrome P450 2C19 (Homo sapiens) (UniProt P33261)
Test: Cytochrome panel assay with activity outcomes
Conditions: recombinant CYP, pro-luciferin dealkylation, luminescence, p450-cyp2c19; series mostly up to 57.1 µM
On the % scale 0 is the no-effect control and ±100 the full control effect.

Sequence of Cytochrome P450 2C19 (Homo sapiens) (P33261 whole entry, looked up): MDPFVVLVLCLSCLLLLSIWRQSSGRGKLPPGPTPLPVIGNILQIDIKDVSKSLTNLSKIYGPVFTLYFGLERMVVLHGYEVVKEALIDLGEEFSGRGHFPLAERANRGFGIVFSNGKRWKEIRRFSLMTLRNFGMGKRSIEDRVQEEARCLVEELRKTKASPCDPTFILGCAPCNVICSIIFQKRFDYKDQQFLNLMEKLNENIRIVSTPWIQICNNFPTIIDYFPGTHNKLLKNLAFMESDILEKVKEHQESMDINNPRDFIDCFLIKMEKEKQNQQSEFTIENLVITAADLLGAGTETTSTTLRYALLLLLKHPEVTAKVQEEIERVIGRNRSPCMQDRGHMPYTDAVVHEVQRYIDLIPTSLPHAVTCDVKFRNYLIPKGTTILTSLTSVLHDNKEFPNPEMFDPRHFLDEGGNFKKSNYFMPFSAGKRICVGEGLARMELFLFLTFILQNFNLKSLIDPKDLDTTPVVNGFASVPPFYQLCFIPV

AC50, active:
COC(=O)c1cccc(C(=O)Nc2ccc(C)cc2)n1 11.2 µM
O=C(Nc1nnc(SCc2ccc(Cl)cc2Cl)s1)C1COc2ccccc2O1 (stereo not drawn) 2.51 µM
O=C(COC(=O)c1cccnc1Nc1cccc(C(F)(F)F)c1)NCc1ccc2c(c1)OCO2 3.55 µM
Cc1c(-c2ccc(F)cc2)nc(N)c(C#N)c1-c1cccs1 4.47 µM
COc1ccccc1N1CCN(C[C@@H](O)COc2cccc3ccccc23)CC1 6.31 µM and 7.94 µM and 1.58 µM
COc1ccc(CNc2ncnc3ccc(-c4ccccc4OC)cc23)c(OC)c1 7.94 µM
O=C(OC(C(=O)NC1CCCC1)c1ccncc1)C1=Cc2ccccc2OC1 (stereo not drawn) 1.12 µM
COC(=O)c1ccccc1NC(=O)c1ccc(COc2ccc(C)c(C)c2)o1 2 µM
COc1ccc2c(c1OC)C(=O)OC2[C@H]1c2c(cc3c(c2OC)OCO3)CCN1C (stereo partly drawn) 2.51 µM
C#CCSc1nnc(-c2sc(-c3ccccc3)nc2C)n1C 2.51 µM
COc1ccc(-c2nn3cnnc3s2)cc1OC 8.91 µM
CN(Cc1ccccc1)C(=O)CC(c1ccccc1)c1cc(Cl)ccc1O (stereo not drawn) 1.78 µM
COC(=O)C1=C(C)NC(C)=C([N+](=O)[O-])[C@H]1c1ccccc1C(F)(F)F 0.158 µM
Fc1ccc(-c2cnc(-c3cccs3)o2)cc1 6.31 µM
O=C(CCCN1C(=O)c2cccc3cccc(c23)C1=O)N1CCc2ccccc2C1 3.98 µM
Cn1c(=O)cc(OCCCC(=O)N2CCN(c3ccccc3)CC2)c2ccccc21 1.26 µM
O=[N+]([O-])C1=CC=C2C(=NC3(CCCCC3)N2O)C1=NC1CCCCC1 3.16 µM
O=C(NC1CCCCC1)c1sc(=S)n2c1[nH]c(=O)c1ccccc12 4.47 µM
Clc1ccccc1-c1ccc2ncnc(NC3CCNCC3)c2c1 3.98 µM
COc1ccc2[nH]cc(CCNc3ncnc4ccc(-c5ccoc5)cc34)c2c1 7.94 µM
COc1cccc(-c2nc(N(C)C)c3ccccc3n2)c1 20 µM
CCOC(=O)c1c(NC(=O)CSc2nnc(C)s2)sc2c1CCCCC2 2.24 µM
CCn1c2ccccc2c2cc(NC(=O)C(C)Oc3ccc(OC)cc3)ccc21 (stereo not drawn) 0.398 µM
CCOC(=O)c1c(C)n(C)c2ccc(OC)c(NS(=O)(=O)c3ccc(Cl)s3)c12 0.282 µM
CO/N=C(/CNC(=O)c1cccc(Cl)c1)c1ccc(Cl)cc1 0.708 µM
Cc1nc(N2CCOCC2)nc(N2CCN(c3ccccc3)CC2)c1[N+](=O)[O-] 2.24 µM
CCOc1cccc(/C(O)=C2/C(=O)C(=O)N(Cc3ccco3)C2c2ccncc2)c1 (stereo not drawn) 10 µM
Cc1ccc(C2CC2C(=O)NN)cc1 (stereo not drawn) 3.55 µM
O=C1C(Cl)=C(Sc2nnc3c4ccccc4c4ccccc4c3n2)C(=O)c2ccccc21 1.58 µM
CSc1nc(N)nc(-c2cccs2)c1C#N 7.94 µM
CC1CCC(=NNC(=O)Cc2ccccc2)CC1 (stereo not drawn) 25.1 µM
Cn1c(=O)oc2cc(S(=O)(=O)NCCC(=O)N3CC=C(c4ccccc4)CC3)ccc21 6.31 µM
O=C1CCCc2ccccc2N1Cc1ccccc1Cl 1 µM
S=c1nc(-c2ccccc2)oc2c1CCCC2 15.8 µM
CCc1cccc2c(-c3ccccc3)c3c(nc12)OCC3 7.94 µM
O=[N+]([O-])c1ccc([C@@H](Nc2ccccc2)c2ccc3cccnc3c2O)cc1 3.98 µM
C=C(C)COc1ccc(-c2n[nH]c(C)c2-c2ccc(OC)cc2)c(O)c1 2.24 µM
CS(=O)(=O)N1CC(C(=O)NC2CC2)Oc2ccc(Cl)cc21 (stereo not drawn) 7.08 µM
C=CCn1c(Cc2ccc(OC)cc2)nnc1SCC(=O)c1cccc([N+](=O)[O-])c1 14.1 µM
COc1ccc2[nH]cc(CCNc3ccnc(-c4ccc(N(C)C)cc4)n3)c2c1 6.31 µM
Cc1cccc(CNc2nc(-c3ccc4c(c3)OCO4)nc3ccccc23)c1 3.16 µM
O=C(Oc1ccccc1)N1CCC[C@@]2(CCN(c3ncccn3)C2)C1 2.51 µM
CN(Cc1cc(C(C)(C)C)cc(Br)c1O)Cc1cc(C(C)(C)C)cc(Br)c1O 3.16 µM
CCCCCCCCSc1nnc(CSc2nc3nc(C)cc(C)n3n2)o1 7.94 µM

AC50, inactive:
O=C(c1cc(C(F)(F)F)cc(C(F)(F)F)c1)N1CCC2(CC1)CN(Cc1ccccc1)C2
COc1ccc(Oc2ncc3nc(-c4ccc(F)cc4)c(=O)n(Cc4cccs4)c3n2)cc1
CCNc1ncc2nc(-c3ccc(F)cc3)c(=O)n(-c3ccccc3)c2n1
Cc1c(NC(=O)NC(C)N2C(=O)C3C4C=CC(C4)C3C2=O)c(=O)n(-c2ccccc2)n1C (stereo not drawn)
CN(C)c1ncc2nc(-c3ccc(F)cc3)c(=O)n(Cc3cccs3)c2n1
COc1ccc(-n2cccc2C=O)cc1OC
O=C(N[C@@H](c1ccccc1)[C@@H]1C[C@H]1C(=O)O)OCc1ccccc1
Cc1noc(C)c1-c1cc(N2CCN(C)CC2)ncn1
c1ccc(CNc2cc(-c3ccoc3)ncn2)cc1
CC(C)CC(=O)N[C@H](C(=O)N[C@H](C(=O)N[C@@H](CC(C)C)[C@H](O)CC(=O)N[C@@H](C)C(=O)N[C@@H](CC(C)C)[C@H](O)CC(=O)O)C(C)C)C(C)C
CCCCCCCCCCCCCCC/C=C\[C@H](O)[C@@H](NC(=O)CCCCCCCCCCCCC)OC (tested in a mixture with another compound)
CC(C)CCN1CC(C(=O)N2CCN(c3ccc(F)cc3)CC2)CC1=O (stereo not drawn)
COc1ncc2nc(-c3ccc(F)cc3)c(=O)n(Cc3ccc(F)cc3)c2n1
CN(C)C(=O)Oc1cccc([N+](C)(C)C)c1
CCc1ccccc1NC(=O)c1nnn(CC(=O)Nc2ccccc2C)c1N
CCC(=O)O[C@@]1(C(=O)SCF)[C@@H](C)C[C@H]2[C@@H]3C[C@@H](F)C4=CC(=O)C=C[C@@]4(C)[C@]3(F)[C@@H](O)C[C@]21C
Cc1nnsc1SC(C)C(=O)O (stereo not drawn)
C[C@](N)(Cc1ccc(O)c(O)c1)C(=O)O
CCOC(=O)c1cnc(-c2ccccc2)nc1Oc1ccc(Cl)cc1
C/C(=N\Nc1nc(N)cc(Cl)n1)c1cccc([N+](=O)[O-])c1
O=C(c1cccc(F)c1)N1CCC2(CCN(Cc3ccccc3)CC2)CC1
CCCc1nnc(SCC(=O)N2CCCCC2)n1CCCOC
CSCCC(NC=C1C(=O)OC(C)(C)OC1=O)C(=O)O (stereo not drawn)
CC(=O)N[C@@H](CC(=O)O)C(=O)N[C@@H](CCC(=O)O)C(=O)O (Ac-Asp-Glu-OH)
Cc1noc(C)c1C(=O)N1CCC[C@@]2(CCN(Cc3ccccc3)C2)C1
CN(C)c1ncnc2ccc(-c3ccccc3C#N)cc12
C[C@H](C[C@H](N)C(=O)O)C(=O)O
COc1ccc(Oc2ncc3nc(-c4cccc(C#N)c4)c(=O)n(Cc4cccc(OC)c4)c3n2)cc1
Cc1cc(C)nc(Nc2ncc(O)n2-c2ccccc2)n1
COc1c(C)c2c(c(O)c1C/C=C(\C)CCC(=O)O)C(=O)OC2
COCCn1c(=O)c(-c2cc(F)cc(F)c2)nc2cnc(N(C)C)nc21
O=C(c1ccccc1)c1ccc2n1CC[C@H]2C(=O)O
CO/N=C(\C(=O)N[C@@H]1C(=O)N2C(C(=O)O)=C(COC(N)=O)CS[C@@H]12)c1ccco1
O=c1oc2cc(Oc3ccc(C(F)(F)F)cc3[N+](=O)[O-])ccc2c2c1CCCC2
COCCn1c(=O)c(-c2cc(F)cc(F)c2)nc2cnc(N3CCNCC3)nc21
CN1CCN(c2ncnc3ccc(-c4cccc(C#N)c4)cc23)CC1
O=C1CCCN1CC(O)CS(=O)(=O)c1ccccc1 (stereo not drawn)
COCCN1C(=O)C(=O)/C(=C(/O)c2cccc(OC)c2)C1c1ccco1 (stereo not drawn)
CNc1cc(-c2ccccc2CN(C)C)ncn1
O=C(O)[C@@H]1[C@@H]2C[C@H]3c4[nH]c5ccccc5c4CCN3C[C@@H]2CC[C@@H]1O

activity, negative = inhibition, inactive:
CC(=O)OC[C@H]1O[C@@H](O/N=C\[C@@H](C)[C@H](OCc2ccccc2)C(C)C)[C@H](OC(C)=O)[C@@H](OC(C)=O)[C@H]1OC(C)=O 12.9% [at 11.4 µM]
CC(C)[C@H](NC(=O)OC(C)(C)C)[C@@H](O)CC(=O)OC(C)(C)C -17.9% [at 11.4 µM]
CCN1CCCCC(=N/O)/C(=N/O)CCCC1 10.8% [at 11.4 µM]
O=C(O)c1cccc(OCCO)c1 13.7% [at 11.4 µM]
Cc1cc2ccc(OC(=O)c3ccc(N=C(N)N)cc3)cc2oc1=O 13.8% [at 11.4 µM]
COC(=O)[C@H](C)NC(=O)C/C=C\[C@@H](C)[C@H]1C=C[C@H](O)[C@@H](CO)O1 -2.78% [at 11.4 µM]
CCN(CCO)C[C@H]1CCC[C@H]2CCCC[C@@H]21 12.1% [at 11.4 µM]
N[C@@H](CSC(=O)c1ccccc1)C(=O)O 16.7% [at 11.4 µM]
CC(C)=CCC/C(C)=C/CO/N=C1/C[C@@H](O)[C@@H](O)[C@@H]2[C@@H]3C(=O)N(C(C)(C)C)C(=O)[C@H]3CC[C@H]12 12.2% [at 11.4 µM]
